Data: PubChem BioAssay AID504333 (National Center for Advancing Translational Sciences (NCATS), 2011)
Among all 360,000 compounds or so, about 16,000 (4.4%) were called active. Another 9% or so got no clear call; they are omitted. This is one part of a sample in which actives are shown more often than they occur. Calls follow the shape of the dose curve; as a rule, active = well fitted inhibition curve with a large enough effect; inconclusive = small, poorly fitted or top-dose-only effect; inactive = no such curve, though single readings can be large or run the other way.

Biological target: Bromodomain adjacent to zinc finger domain protein 2B (Homo sapiens) (UniProt Q9UIF8)
Sequence (Q9UIF8 whole entry, looked up, the tested form may be a part): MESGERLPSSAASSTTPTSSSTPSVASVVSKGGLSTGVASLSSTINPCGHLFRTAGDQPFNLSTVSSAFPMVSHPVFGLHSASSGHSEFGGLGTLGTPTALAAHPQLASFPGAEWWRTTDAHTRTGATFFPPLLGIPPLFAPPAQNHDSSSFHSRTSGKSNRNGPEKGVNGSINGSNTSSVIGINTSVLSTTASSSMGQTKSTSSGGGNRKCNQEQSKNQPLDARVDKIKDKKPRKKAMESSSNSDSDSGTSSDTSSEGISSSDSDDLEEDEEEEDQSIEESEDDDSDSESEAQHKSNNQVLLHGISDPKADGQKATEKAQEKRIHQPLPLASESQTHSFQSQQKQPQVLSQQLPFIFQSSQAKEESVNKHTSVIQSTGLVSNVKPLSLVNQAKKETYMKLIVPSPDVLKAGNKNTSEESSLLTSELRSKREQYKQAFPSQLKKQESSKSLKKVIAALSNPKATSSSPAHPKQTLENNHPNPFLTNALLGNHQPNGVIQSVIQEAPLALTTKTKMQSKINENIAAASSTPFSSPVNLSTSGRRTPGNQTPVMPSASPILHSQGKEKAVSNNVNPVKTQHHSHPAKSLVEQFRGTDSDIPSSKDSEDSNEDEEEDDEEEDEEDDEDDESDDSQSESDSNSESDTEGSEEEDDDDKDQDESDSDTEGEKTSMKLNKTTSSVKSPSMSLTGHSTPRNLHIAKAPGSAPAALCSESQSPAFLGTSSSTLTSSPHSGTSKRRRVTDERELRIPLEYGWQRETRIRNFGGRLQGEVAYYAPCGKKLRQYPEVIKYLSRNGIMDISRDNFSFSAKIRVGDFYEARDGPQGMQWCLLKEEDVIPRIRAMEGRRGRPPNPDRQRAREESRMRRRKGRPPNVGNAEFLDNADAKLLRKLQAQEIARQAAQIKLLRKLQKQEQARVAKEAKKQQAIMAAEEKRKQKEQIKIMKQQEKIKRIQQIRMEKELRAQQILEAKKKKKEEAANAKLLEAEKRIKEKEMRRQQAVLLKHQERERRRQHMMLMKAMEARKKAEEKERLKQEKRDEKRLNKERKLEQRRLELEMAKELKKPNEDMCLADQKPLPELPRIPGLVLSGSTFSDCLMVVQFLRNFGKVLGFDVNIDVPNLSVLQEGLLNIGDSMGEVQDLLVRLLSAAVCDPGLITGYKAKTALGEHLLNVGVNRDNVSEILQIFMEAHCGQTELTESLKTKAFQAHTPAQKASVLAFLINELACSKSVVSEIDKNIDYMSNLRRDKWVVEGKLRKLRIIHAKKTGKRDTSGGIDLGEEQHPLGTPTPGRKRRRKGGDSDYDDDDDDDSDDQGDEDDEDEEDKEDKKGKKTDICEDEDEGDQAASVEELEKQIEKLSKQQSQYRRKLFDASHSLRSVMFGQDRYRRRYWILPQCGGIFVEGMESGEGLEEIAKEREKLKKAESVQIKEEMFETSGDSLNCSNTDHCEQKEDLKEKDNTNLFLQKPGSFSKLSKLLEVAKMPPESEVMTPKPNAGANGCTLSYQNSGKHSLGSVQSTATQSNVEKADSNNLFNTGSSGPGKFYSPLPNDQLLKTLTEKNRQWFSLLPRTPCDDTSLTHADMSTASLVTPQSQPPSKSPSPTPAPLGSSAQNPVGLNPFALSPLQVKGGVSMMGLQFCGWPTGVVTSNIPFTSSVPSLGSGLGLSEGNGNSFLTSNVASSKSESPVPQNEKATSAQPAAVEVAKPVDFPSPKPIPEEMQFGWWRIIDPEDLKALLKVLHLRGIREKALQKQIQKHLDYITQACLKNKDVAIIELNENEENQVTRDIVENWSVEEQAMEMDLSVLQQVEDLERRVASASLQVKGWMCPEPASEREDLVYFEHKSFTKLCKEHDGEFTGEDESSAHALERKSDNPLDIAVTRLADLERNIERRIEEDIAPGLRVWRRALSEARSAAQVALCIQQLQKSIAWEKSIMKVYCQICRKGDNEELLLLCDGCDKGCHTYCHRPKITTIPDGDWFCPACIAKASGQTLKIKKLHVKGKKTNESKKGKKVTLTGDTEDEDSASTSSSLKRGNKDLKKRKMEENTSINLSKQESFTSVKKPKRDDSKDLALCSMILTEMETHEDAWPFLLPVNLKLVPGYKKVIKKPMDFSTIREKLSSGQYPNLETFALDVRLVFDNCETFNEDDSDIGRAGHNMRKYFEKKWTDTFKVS
Assay: qHTS Assay for Inhibitors of BAZ2B; also: nearly all actives have a fitted effect of over 60% in size
Conditions: AlphaScreen BAZ2B-H3K14Ac peptide displacement; series mostly up to 114 µM
How it was run: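 Complex of BAZ2B and biotin-H3K14Ac (50 nM apiece) forms over 30 min at RT, then faces library compounds up to 110 uM for another 30 min; AlphaScreen beads added, 20 min dark incubation, luminescence read.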
Potency is read from the fitted curve at half-maximal effect.

Potency, inactive:
CCOC(=O)CCCNC(=O)COC(=O)/C=C/c1ccc2c(c1)OCO2, CCN(CC)CCN(C(=O)c1ccc(S(=O)(=O)N2CCOCC2)cc1)c1nc2cc3c(cc2s1)OCCO3, O=C(CCCOc1ccccc1)Nc1cccc(C(=O)O)c1, COc1cccc(NC(=O)Nc2ccc3c(c2)N(C)C(=O)c2ccccc2S3)c1, OCCN1CCN(C(=S)c2ccc(-c3ccccc3)cc2)CC1, O=C(CCCl)Nc1ccc(S(=O)(=O)NCc2ccco2)cc1, Cc1ccc(Nc2ccc3cc(S(=O)(=O)N4CCCCC4)ccc3n2)cc1F, COc1ccc(OCC(=O)Nc2ccc(N3CCC(C)CC3)cc2)cc1, Cc1cccc(C)c1-n1ncc(C(=O)NCCCN2CCCCC2)c1C1CCN(C(=O)OC(C)(C)C)CC1, Cc1ccc(CCCOC(=O)C[N+]2(C)CCCCC2)cc1, COc1ccc(-c2noc(CSc3nnc(-c4ccccc4)n3-c3ccc(F)cc3)n2)c(OC)c1, O=C(NNC(=O)c1cc2c(s1)CCCC2)c1ccccc1, N#Cc1c(-c2ccccc2)c(-c2ccccc2)n[nH]c1=O, COc1ccc(CNC(=O)Cc2coc3ccc(C(C)C)cc23)cc1, Cc1ccc(C(=O)COC(=O)C(Cc2c[nH]c3ccccc23)NC(=O)c2ccc(Br)cc2)cc1 (stereo not given), CC(C)c1ccc(Nc2ncccc2C#N)cc1, CCOc1ccc(CNC(=O)Cn2cc3c(n2)-c2c(oc(C(=O)N4CCCC4)c2C)CC3)cc1, COc1ccc(N2CC(NS(=O)(=O)c3ccc4ccccc4c3)CC2=O)cc1 (stereo not given), Cc1ccc(C)c(Cn2c(C)c(CNCc3ccc(F)cc3)c(C(=O)O)c2C)c1, Cn1c(=O)c2c(nc(SCC(=O)Nc3ccc(F)cc3)n2Cc2ccc(Cl)cc2)n(C)c1=O, COC(=O)C1=C(C)NC(=O)CC1c1ccccc1OC (stereo not given), COc1ccc2oc(-c3ccc(C)c(NC(=O)c4sc5ccccc5c4Cl)c3)nc2c1, CCc1ccc(-n2nnc(-c3nc(-c4ccccc4)no3)c2C)cc1, Cc1ccc(Cn2c(C)c3cnn(CC(=O)NCc4ccccc4)c(=O)c3c2C)cc1, Cc1cccc(NC(=O)Cn2cc(S(=O)(=O)Cc3ccccc3Cl)c3ccccc32)c1, Cc1ccc(C(=O)NCCSc2c(C)[nH]c3ccccc23)cc1C, CC(=O)Nc1ccc(S(=O)(=O)N2CCN(c3ccccc3)CC2)cc1, CCOc1c(OC)cc(C2C(C#N)=C(N)Oc3n[nH]c(-c4ccncc4)c32)cc1OC (stereo not given), Cn1c(=O)oc2cc(S(=O)(=O)CCC(=O)NCCc3ccc(Cl)cc3)ccc21, COc1cc(C(CC(=O)NCCC(C)C)N2Cc3ccccc3C2=O)cc(OC)c1OC (stereo not given), CCOc1ccc(NC(=O)c2cc3c(=O)n(Cc4cccs4)ccc3nc2C)cc1, COc1cc(NC(=O)c2noc3c2CSc2ccccc2-3)cc(OC)c1OC, COc1cccc(/C=N/Nc2ccc(Cl)nn2)c1, CCN(c1ncnc2c1cnn2-c1ccc(C)cc1)C1CCCCC1, CCc1ccccc1NC(=O)N1CCN(C(=O)c2nsc3ccccc23)CC1, CCCN(CCC)C(=O)C(Cc1ccccc1)NS(=O)(=O)c1ccc2c(c1)c(=O)n(C)c(=O)n2C (stereo not given), Cc1nn(Cc2ccccc2)c(C)c1C(=O)NCCN1C(=O)S/C(=C\c2ccc(F)cc2)C1=O, CN(C(=O)CN1C(=O)/C(=C/c2ccc(Cl)cc2)SC1=S)C1CCS(=O)(=O)C1 (stereo not given), CCc1ccc(CNC(=O)c2cc3c(=O)n(CC)c4ccccc4c3s2)cc1, CC(=O)c1ccc(NC(=O)c2nc(-c3ccc(C)cc3)n3c2CCCCC3)cc1, Cc1ccn2c(=O)nc(SCC(=O)NCc3ccc(F)cc3)nc2c1, Cc1ccc(-n2c(=O)c3cccnc3n2CC(=O)Nc2ccccc2C(F)(F)F)cc1C, COc1ccc(C(=O)CSc2c(C(C)C)cnc3c2c(=O)n(C)c(=O)n3C)cc1, COc1cc(OC)c(C(=O)Nc2ccccc2-c2ccccc2)cc1OC, COc1ccc(/C=C/C(=O)N2CCCC2)cc1OC, Cc1ccc(C)n1-c1nnc(N2CCC(C(=O)NCc3ccccc3Cl)CC2)s1, COC(=O)Cc1ccc(NC(=S)NCc2ccccc2)cc1, C/C=C/c1ccc(OCCOc2ccc(C=O)cc2OC)c(OC)c1, C/C(=N/NC(=O)c1ccn(C)n1)c1ccncc1, CCCCS(=O)(=O)c1oc(-c2cccs2)nc1S(=O)(=O)c1ccccc1, O=C(CN1C(=O)C2C3C=CC(C3)C2C1=O)NCCc1ccccc1Cl (stereo not given), Cc1ccc(Cn2c(=O)n(-c3ccc(C)cc3)c(=O)c3c2c2cc(C)ccc2n3C)cc1, CCCCOc1ccc(CNC(=O)c2ccc3c(c2)N(C)C(=O)C2CCCCN32)cc1 (stereo not given)

Potency, active:
CC1CN(CCOc2ccccc2[N+](=O)[O-])CC(C)O1 (stereo not given) 25.1 µM, Cc1cc(/C=C2\SC(=O)N(C)C2=O)c(C)n1-c1cccc(C(=O)O)c1 79.4 µM, COc1ccc(/C=C/C2=CC(C)(C)NC(=S)N2)c(OC)c1 39.8 µM, Cc1cc(=O)n2[nH]c(-c3sccc3-n3c(C)ccc3C)cc2n1 50.1 µM, Cc1cccc(NC(=S)NCc2ccc3[nH]c4c(c3c2)CCCC4)c1 39.8 µM, CCN1C(=S)N[C@@H](c2cccc(C(F)(F)F)c2)C(C(=O)OC)=C1C 50.1 µM, COc1ccccc1-c1nnc(NC(=O)c2cccc(N3C(=O)CCC3=O)c2)o1 25.1 µM, Cc1ccc(NC(=O)CCCn2c(=O)c3cccn3c3ccccc32)cc1Cl 50.1 µM, COc1ccccc1N(CC(=O)N/N=C(\C)c1ccccc1O)S(=O)(=O)c1ccc(C)cc1 50.1 µM, CC(C)c1ccc(NC(=O)c2ccc(Cn3nc(N4CCN(c5ccccc5)CC4)ccc3=O)o2)cc1 39.8 µM, Cc1cc(C(=O)COC(=O)CNC(=O)c2ccc(F)cc2)c(C)n1Cc1ccco1 50.1 µM, CCOC(=O)C1=C(c2ccc(OC)cc2)C(=O)c2ccccc2C1=O 20 µM
